Assay results reported in PubChem BioAssay (NCATS).
Several values for one entry are separate records, joined by “and”; a condition that tells them apart may be missing. Equal entries are not always repeated. Inconclusive results are not listed. Activity calls are given as the source filed them. Unless noted, calls come from the whole dose curve.

Experiments:
[1] = Cellular Toxicity (caspase-3) Jurkat (AID 655; active = well fitted curve in the direction sought with a large enough effect; an effect the other way counts as inactive or inconclusive;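 note: cells exposed to compound for 16 h at 37 °C before reading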; note: potency is the fitted concentration of half-maximal effect); settings: Jurkat caspase-3 activation, luminescence; caspase-3 activation: at 92.2 µM (top of the series), DMSO = 0%, tamoxifen = 100%
How it was run: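 Luminescent Caspase-Glo 3/7 read-out (20 min, room temperature) after 16 h compound treatment at 37 C of 5000 Jurkat cells per well. AC50 derived by Hill-equation fitting, scaled between DMSO basal and 100 uM tamoxifen stimulation.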

[2] = Cell Viability - LYMP2-026 (AID 989; active = well fitted curve in the direction sought with a large enough effect; an effect the other way counts as inactive or inconclusive;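 note: cells exposed to compound for 24 h at 37 °C; nearly all actives have a fitted effect of over 50% in size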; note: potency is the fitted concentration of half-maximal effect)
How it was run: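 qHTS cytotoxicity: 2500 cells/well, 5 hr 37 C, compound 24 hr 37 C, CellTiter-Glo 30 min RT, luminescence. Tetraoctylammonium bromide positive control. AC50 via standard Hill fit.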

[3] = target: Peroxisome proliferator-activated receptor delta (Homo sapiens) (UniProt Q03181); assay: qHTS assay for small molecule agonists of peroxisome proliferator-activated receptor delta signaling (AID 588534);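 note: 0% = DMSO basal wells and 100% = positive control agonist at 10 µM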
Peroxisome proliferator-activated receptor delta (Homo sapiens), sequence (Q03181 whole entry, looked up): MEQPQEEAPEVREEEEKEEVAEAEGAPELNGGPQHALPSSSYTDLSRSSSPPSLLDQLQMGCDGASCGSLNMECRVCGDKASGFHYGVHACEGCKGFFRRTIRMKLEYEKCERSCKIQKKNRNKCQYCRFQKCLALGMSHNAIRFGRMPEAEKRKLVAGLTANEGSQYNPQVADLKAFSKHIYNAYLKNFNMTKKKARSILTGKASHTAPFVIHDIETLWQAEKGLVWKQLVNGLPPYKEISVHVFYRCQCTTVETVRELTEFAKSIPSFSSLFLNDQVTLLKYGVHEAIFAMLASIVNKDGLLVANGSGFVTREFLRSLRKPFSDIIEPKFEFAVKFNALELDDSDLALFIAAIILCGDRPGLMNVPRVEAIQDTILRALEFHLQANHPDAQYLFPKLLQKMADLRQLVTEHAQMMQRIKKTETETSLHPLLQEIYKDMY
How it was run: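 Titration series tested in agonist mode on beta-lactamase reporter cells; 18 hrs at 37 C after a 5 hr pre-incubation. Readout: CCF4 fluorescence, 2 hrs RT. Hill equation gives EC50 and maximal response.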

[4] = target: Thyroid hormone receptor beta (Homo sapiens) (UniProt P10828); assay: qHTS assay for small molecule agonists of thyroid hormone receptor beta signaling (AID 588545); note: potency is the fitted concentration of half-maximal effect;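 for activation: 0% = DMSO only and 100% = 10 nM T3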
Thyroid hormone receptor beta (Homo sapiens), sequence (P10828 whole entry, looked up): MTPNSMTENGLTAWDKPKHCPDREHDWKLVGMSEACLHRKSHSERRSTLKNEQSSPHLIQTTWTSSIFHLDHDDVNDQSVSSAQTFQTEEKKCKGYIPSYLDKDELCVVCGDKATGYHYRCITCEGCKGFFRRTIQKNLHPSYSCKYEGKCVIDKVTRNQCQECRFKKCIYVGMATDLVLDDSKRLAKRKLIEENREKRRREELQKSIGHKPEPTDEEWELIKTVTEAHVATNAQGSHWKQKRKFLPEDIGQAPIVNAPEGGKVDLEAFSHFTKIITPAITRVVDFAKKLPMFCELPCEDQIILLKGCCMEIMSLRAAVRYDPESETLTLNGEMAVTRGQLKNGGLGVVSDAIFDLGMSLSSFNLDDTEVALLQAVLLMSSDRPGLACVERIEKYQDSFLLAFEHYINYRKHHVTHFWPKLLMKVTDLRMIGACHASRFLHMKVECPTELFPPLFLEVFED
How it was run: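 Efficacy and EC50 values derive from Hill fits of qHTS titration data, normalized to 10 nM T3 and DMSO-only wells. HEK 293 reporter cells were stimulated for 18 hrs at 37 C, with beta-lactamase activity measured by CCF4 fluorescence.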

[5] = qHTS assay for small molecule antagonists of retinoid X receptor alpha signaling (AID 588546; active = well fitted inhibition curve with a large enough effect in the signal ratio, with a control signal flat, not every such curve was filed as active; the % refers to the signal ratio;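 note: cells stimulated with 9-cis-retinoic acid as agonist; % is set by controls: 0 for no effect and ±100 for the full control effect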); settings: HEK293T RXRa-UAS-bla, beta-lactamase ratio, antagonist mode; measured here: W530 green channel, cytotoxicity proxy
How it was run: (§1)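 Beta-lactamase reporter inhibition, read as CCF4 fluorescence ratio (ex 405, em 460/530 nm) after 2 h at RT. HEK293T UAS-bla cells, 2500/well, were stimulated with 9-cis-RA at 500 or 100 nM final alongside test compound for 18 h at 37 C.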

[6] = target: Retinoic acid receptor RXR-alpha (Homo sapiens) (UniProt P19793); assay: as above; settings: HEK293T RXRa-UAS-bla, beta-lactamase ratio, antagonist mode
Retinoic acid receptor RXR-alpha (Homo sapiens), sequence (P19793 whole entry, looked up): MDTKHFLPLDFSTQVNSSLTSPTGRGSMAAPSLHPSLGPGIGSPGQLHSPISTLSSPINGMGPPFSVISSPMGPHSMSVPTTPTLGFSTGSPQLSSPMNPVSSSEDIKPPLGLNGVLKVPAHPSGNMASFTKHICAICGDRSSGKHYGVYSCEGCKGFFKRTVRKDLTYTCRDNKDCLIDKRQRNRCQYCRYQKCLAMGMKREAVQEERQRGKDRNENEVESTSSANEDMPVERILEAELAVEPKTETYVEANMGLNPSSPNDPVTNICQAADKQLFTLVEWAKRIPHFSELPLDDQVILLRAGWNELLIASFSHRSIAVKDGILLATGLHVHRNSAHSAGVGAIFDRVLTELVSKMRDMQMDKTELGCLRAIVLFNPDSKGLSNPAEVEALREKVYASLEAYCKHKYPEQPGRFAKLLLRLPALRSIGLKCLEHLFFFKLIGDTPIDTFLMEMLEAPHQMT
How it was run: as §1

[7] = target: Thyroid hormone receptor beta (Homo sapiens) (UniProt P10828); assay: qHTS assay for small molecule antagonists of thyroid hormone receptor beta signaling (AID 588547; active = well fitted inhibition curve with a large enough effect in the signal ratio, with a control signal flat, not every such curve was filed as active; the % refers to the signal ratio;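 note: cells stimulated with 0.4 nM T3 agonist during compound exposure; % is set by controls: 0 for no effect and ±100 for the full control effect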); settings: TR-UAS-bla HEK293, beta-lactamase ratio, antagonist mode, 18 h
How it was run: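 Inhibition of T3-driven (0.4nM final) beta-lactamase reporter activity was measured over 0.59 nM to 92 uM compound after 18 h at 37 C. The cells were GripTite HEK293 TR-UAS-bla in charcoal/dextran-stripped serum, with CCF4 ratio read-out and IC50 from Hill fits.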

[8] = qHTS assay for small molecule agonists of the antioxidant response element (ARE) signaling pathway (AID 651741; active = well fitted activation curve with a large enough effect in the signal ratio; the % refers to the signal ratio; note: potency is the fitted concentration of half-maximal effect; for activation: % of control where 0% means no effect)
How it was run: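 Agonist activity is measured as ARE-driven beta-lactamase expression in a stable HepG2 reporter line, using 16 h compound treatment at 37 C and a FRET substrate fluorescence readout after 2 h.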

[9] = qHTS assay for small molecule activators of the p53 signaling pathway (AID 651743; active = well fitted activation curve with a large enough effect in the signal ratio, not every such curve was filed as active; the % refers to the signal ratio; note: potency is the fitted concentration of half-maximal effect; for activation: % of control where 0% means no effect); settings: HCT-116 p53RE-bla, beta-lactamase FRET ratio, 16 h; activation: stronger effect = higher value
How it was run: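 A beta-lactamase reporter under p53 response element control, stably carried by HCT-116 cells, reported pathway activation. Test compounds were applied for 16 hours at 37 C, and fluorescence was measured 2 hours after adding the B/G FRET substrate.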

[10] = qHTS assay for small molecule activators of the nuclear factor-kappa B (NF-kB) signaling pathway (AID 651749; active = well fitted activation curve with a large enough effect in the signal ratio; the % refers to the signal ratio; note: potency is the fitted concentration of half-maximal effect; for activation: % of control where 0% means no effect); settings: NF-kB-bla ME-180 cells, beta-lactamase FRET ratio, 16 h; activation: stronger effect = higher value
How it was run: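 FRET-based beta-lactamase detection in ME-180 cells reports NF-kB response-element-driven transcription following overnight (16 hr) compound treatment.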

[11] = target: Nuclear receptor ROR-gamma (Homo sapiens) (UniProt P51449); assay: qHTS assay for small molecule antagonists of the retinoid-related orphan receptor gamma (ROR-gamma) signaling pathway (AID 651802; active = well fitted curve in the direction sought with a large enough effect; an effect the other way counts as inactive or inconclusive; note: nearly all actives have a fitted effect of over 60% in size; note: potency is the fitted concentration of half-maximal effect)
Nuclear receptor ROR-gamma (Homo sapiens), sequence (P51449 whole entry, looked up): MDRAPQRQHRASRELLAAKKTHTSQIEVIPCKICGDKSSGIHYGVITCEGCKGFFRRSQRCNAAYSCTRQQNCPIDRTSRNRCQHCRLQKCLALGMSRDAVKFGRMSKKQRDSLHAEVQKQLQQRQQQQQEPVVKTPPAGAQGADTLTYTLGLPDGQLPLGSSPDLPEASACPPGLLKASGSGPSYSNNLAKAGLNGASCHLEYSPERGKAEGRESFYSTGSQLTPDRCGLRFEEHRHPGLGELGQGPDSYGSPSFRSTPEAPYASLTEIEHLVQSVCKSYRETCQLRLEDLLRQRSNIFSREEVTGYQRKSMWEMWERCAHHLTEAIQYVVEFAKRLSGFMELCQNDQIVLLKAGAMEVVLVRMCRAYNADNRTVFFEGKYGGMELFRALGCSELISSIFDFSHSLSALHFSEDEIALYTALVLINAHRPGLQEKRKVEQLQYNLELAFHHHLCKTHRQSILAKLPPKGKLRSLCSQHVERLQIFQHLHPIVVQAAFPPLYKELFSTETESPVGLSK
How it was run: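 Luciferase read-out: ONE-Glo luminescence after 30 min at room temperature, following 16hr doxycycline induction at 37C, 5% CO2 of CHO cells with TET-inducible ROR and RORE-LUC reporter; decreased luminescence = reduced reporter activity.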

[12] = qHTS assay for small molecule antagonists of the retinoid-related orphan receptor gamma (ROR-gamma) signaling pathway - cell viability counter screen (AID 720652; active = well fitted curve in the direction sought with a large enough effect in the repeat runs; an effect the other way counts as inactive or inconclusive;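 note: compound exposure lasted 16 hr before ATP read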; note: potency is the fitted concentration of half-maximal effect)
How it was run: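 CHO RORE-LUC/TET-ROR line, 1,000 cells/well, 37 C 5% CO2 5 hr; cpd or DMSO + doxycycline induction, 16 hr. CellTiter-Glo, 30 min RT, luminescence = ATP content.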

[13] = target: Nuclear receptor subfamily 1 group I member 2 (Rattus norvegicus) (UniProt Q9R1A7); assay: qHTS assay for small molecule activators of the rat pregnane X receptor (rPXR) signaling pathway (AID 651751; call rule not given here; note: 0% is about no effect); settings: rPXR reporter cells, luciferase (One-Glo), 24 h
Nuclear receptor subfamily 1 group I member 2 (Rattus norvegicus), sequence (Q9R1A7 whole entry, looked up): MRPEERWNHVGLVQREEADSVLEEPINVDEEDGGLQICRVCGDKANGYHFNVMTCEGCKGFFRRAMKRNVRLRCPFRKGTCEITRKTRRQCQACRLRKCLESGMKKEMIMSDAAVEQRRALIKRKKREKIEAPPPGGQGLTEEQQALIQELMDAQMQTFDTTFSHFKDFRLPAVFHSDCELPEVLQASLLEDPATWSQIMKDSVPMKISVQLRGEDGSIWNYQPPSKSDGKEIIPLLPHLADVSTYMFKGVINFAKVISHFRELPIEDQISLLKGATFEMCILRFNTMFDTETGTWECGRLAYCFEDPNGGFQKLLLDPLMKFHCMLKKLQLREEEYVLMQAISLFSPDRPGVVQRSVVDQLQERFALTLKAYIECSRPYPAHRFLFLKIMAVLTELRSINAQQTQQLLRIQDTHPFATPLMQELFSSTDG

[14] = target: Vitamin D3 receptor (Homo sapiens) (UniProt P11473); assay: qHTS assay for small molecule antagonists of vitamin D receptor signaling (AID 588541); note: potency is the fitted concentration of half-maximal effect
Vitamin D3 receptor (Homo sapiens), sequence (P11473 whole entry, looked up): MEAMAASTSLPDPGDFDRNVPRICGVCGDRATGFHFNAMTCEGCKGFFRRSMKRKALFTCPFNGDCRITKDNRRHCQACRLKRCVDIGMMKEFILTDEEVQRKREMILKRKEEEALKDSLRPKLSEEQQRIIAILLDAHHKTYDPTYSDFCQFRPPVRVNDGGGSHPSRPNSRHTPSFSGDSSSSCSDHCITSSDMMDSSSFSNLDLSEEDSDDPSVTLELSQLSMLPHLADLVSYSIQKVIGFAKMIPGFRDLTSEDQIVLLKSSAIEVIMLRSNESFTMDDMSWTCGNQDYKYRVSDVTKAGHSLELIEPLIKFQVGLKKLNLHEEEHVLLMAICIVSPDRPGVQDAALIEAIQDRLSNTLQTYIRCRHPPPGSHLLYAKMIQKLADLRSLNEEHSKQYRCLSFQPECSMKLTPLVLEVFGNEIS
How it was run: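 Antagonist-mode beta-lactamase reporter assay: HEK293T VDR-UAS-bla cells were exposed to titrated compound alongside 1-alpha,25-dihydroxyvitamin D3 at 3 nM final for 16 h. Values were normalized to the 50 nM agonist control and DMSO basal, with IC50 and efficacy from Hill equation fits.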

[15] = target: Vitamin D3 receptor (Homo sapiens) (UniProt P11473); assay: qHTS assay for small molecule agonists of vitamin D receptor signaling (AID 588543);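 note: 0% = DMSO basal and 100% = reference agonist control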
How it was run: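 Agonist-mode beta-lactamase reporter: HEK293T VDR-UAS-bla cells in charcoal-stripped 2% FBS, compound series 16 h 37 C, CCF4 2 h RT. EC50 from Hill fit, scaled against DMSO and 50 nM calcitriol control.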

[16] = qHTS assay for small molecule activators of the human pregnane X receptor (PXR) signaling pathway (AID 720659; call rule not given here; note: 0% is about no effect)
[17] = target: Cytochrome P450 2C9 (Homo sapiens) (UniProt P11712); assay: qHTS Assay for Inhibitors and Substrates of Cytochrome P450 2C9 (AID 883; active = well fitted curve in the direction sought with a large enough effect; an effect the other way counts as inactive or inconclusive; note: % is set by controls: 0 for no effect and ±100 for the full control effect; nearly all actives have a fitted effect of over 60% in size)
Cytochrome P450 2C9 (Homo sapiens), sequence (P11712 whole entry, looked up): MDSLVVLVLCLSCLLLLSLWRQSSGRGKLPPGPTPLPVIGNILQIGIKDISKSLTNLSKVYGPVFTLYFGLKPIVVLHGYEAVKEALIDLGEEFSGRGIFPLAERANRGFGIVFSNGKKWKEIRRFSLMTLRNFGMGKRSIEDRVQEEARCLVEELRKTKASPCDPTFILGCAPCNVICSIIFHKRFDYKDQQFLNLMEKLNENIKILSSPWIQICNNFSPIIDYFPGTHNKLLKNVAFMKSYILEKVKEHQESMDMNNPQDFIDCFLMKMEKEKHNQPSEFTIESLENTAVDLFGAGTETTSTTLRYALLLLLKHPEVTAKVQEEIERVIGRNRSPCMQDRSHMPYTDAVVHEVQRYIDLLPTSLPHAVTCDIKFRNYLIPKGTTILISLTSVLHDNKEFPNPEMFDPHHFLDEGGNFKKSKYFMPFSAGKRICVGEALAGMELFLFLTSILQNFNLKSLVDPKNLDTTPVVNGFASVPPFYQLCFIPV
How it was run: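 Turnover of Luciferin-H (100uM, KM) by 10nM human CYP2C9 was measured over 60 min at 37C with NADPH regeneration; inhibitors and some substrates reduce luminescence. Data normalized to sulphaphenazole 57uM.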

[18] = target: Guanine nucleotide-binding protein G(i) subunit alpha-1 (Homo sapiens) (UniProt P63096); assay: qHTS Assay for Inhibitors of RGS12 GoLoco Motif Activity (Green Fluorophore) (AID 879; active = well fitted curve in the direction sought with a large enough effect; an effect the other way counts as inactive or inconclusive;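 note: 0% = labeled peptide with Gαi1 and full inhibition = labeled peptide alone without protein; negative values mean loss of peptide binding seen as reduced polarization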)
Guanine nucleotide-binding protein G(i) subunit alpha-1 (Homo sapiens), sequence (P63096 whole entry, looked up): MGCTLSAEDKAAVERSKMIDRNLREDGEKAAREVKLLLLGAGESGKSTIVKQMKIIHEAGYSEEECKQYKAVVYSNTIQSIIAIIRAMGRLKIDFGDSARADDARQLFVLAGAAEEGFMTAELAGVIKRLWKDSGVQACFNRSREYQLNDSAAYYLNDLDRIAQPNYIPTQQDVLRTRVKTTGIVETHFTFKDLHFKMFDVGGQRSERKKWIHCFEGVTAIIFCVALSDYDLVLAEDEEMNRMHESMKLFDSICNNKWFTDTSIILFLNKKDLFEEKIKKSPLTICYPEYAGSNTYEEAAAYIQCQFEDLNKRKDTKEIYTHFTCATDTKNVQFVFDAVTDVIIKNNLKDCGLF
How it was run: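 A drop in FITC polarization marked displacement of the FITC-tagged RGS12 GoLoco peptide (10 nM) from Gαi1 (50 nM). Compounds were incubated 10 min at room temperature in Tris pH 7.5 buffer containing 150 mM NaCl, 0.1 mM GDP and 0.05% NP40; unlabeled peptide titration served as control.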

[19] = target: Alpha-galactosidase A (Homo sapiens) (UniProt P06280); assay: Counterscreen for Glucocerebrosidase Inhibitors: qHTS Assay for Human alpha-Galactosidase at pH 4.5 (AID 992; active = well fitted curve in the direction sought with a large enough effect; an effect the other way counts as inactive or inconclusive; note: 0% is about no effect)
Alpha-galactosidase A (Homo sapiens), sequence (P06280 whole entry, looked up): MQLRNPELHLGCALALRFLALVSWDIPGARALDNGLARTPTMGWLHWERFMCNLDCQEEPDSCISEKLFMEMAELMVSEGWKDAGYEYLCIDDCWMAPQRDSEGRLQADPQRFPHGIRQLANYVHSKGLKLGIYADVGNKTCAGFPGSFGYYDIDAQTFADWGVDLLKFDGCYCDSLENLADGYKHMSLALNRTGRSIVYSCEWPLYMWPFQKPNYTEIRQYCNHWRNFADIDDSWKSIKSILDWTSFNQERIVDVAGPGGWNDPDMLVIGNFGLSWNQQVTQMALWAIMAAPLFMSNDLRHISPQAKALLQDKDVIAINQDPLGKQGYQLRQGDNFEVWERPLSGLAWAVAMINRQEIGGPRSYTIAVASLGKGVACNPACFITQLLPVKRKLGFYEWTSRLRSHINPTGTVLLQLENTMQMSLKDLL
How it was run: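 Steps: enzyme (2 nM final), then compound across 0.7 nM to 77 uM, then 80 uM fluorogenic galactopyranoside substrate; incubate 20 min at room temperature; quench at pH 10; measure fluorescence at 365/440 nm.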

O=C(O)C1C(C(=O)O)C2(Cl)C(Cl)=C(Cl)C1(Cl)C2(Cl)Cl (configuration not stated)
inactive: caspase-3 activation [1] -0.527% | Potency [2] | outcome [3] | Potency [4] | max response [6] -12.3% | activity change % (negative = inhibition) [7] -20.8% | Potency [8] | activation [9] -3.18% | activation [10] 0.511% | Potency [11] | Potency [12] | max response [13] 0.252%
-3.5%: max response [5]

Cc1ccc(O)cc1C
inactive: activation [9] -0.374%

CCCCCCCCn1sccc1=O
inactive: outcome [3] | outcome [15] | Potency [4] | activation [9] -5.11% | activation [10] -0.619% and -1.03%
active: Potency [2] 3.98 µM | Potency [14] 22.4 µM | Potency [8] 66.8 µM and 54.5 µM | Potency [11] 11.9 µM

C[C@@H]1CC[C@@]2(OC1)O[C@H]1[C@@H](O)[C@H]3[C@@H]4CC[C@H]5C[C@@H](O[C@@H]6O[C@H](CO)[C@H](O[C@@H]7O[C@H](CO)[C@@H](O)[C@H](O[C@@H]8OC[C@@H](O)[C@H](O)[C@H]8O)[C@H]7O[C@@H]7O[C@H](CO)[C@@H](O)[C@H](O[C@@H]8O[C@H](CO)[C@@H](O)[C@H](O)[C@H]8O)[C@H]7O)[C@H](O)[C@H]6O)[C@H](O)C[C@]5(C)[C@H]4CC[C@]3(C)[C@H]1[C@@H]2C
inactive: outcome [16]
active: Potency [2] 15.8 µM | Potency [12] 11.9 µM

CCN1C[C@@]2(COC(=O)c3ccccc3N3C(=O)C[C@H](C)C3=O)CC[C@H](OC)[C@@]34[C@@H]5CC6[C@@H](OC)C[C@@](O)([C@H]5[C@H]6OC)C(O)([C@@H]13)[C@@H](OC)[C@H]24
inactive: Potency [17]

OC(c1ccc(Cl)cc1)(c1ccc(Cl)cc1)C(Cl)(Cl)Cl
-2.98%: max response [5]
inactive: Potency [2] | outcome [3] | Potency [14] | outcome [15] | max response [6] 3.94% | activity change % (negative = inhibition) [7] -3.99% | activation [10] -0.969% | max response [13] -0.762% and 6.21% | outcome [16]

CC(=O)[O-].CC(=O)[O-].O.O.[Cd+2]
active: Potency [12] 8.41 µM
inactive: caspase-3 activation [1] 4.84%

CC(C)CC(C)Nc1ccc(Nc2ccccc2)cc1 (configuration not stated)
-4.53%: max response [5]
inactive: caspase-3 activation [1] 17.5% | outcome [3] | outcome [15] | max response [6] -33.2%
active: Potency [8] 59.6 µM | Potency [11] 37.6 µM | Potency [12] 59.6 µM

Clc1ccc(C(c2ccc(Cl)cc2)C(Cl)Cl)cc1
inactive: caspase-3 activation [1] 22.6% | Potency [2] | outcome [15] | Potency [4] | activity change % (negative = inhibition) [7] -7.83% and -28.4% | activation [9] 6.6%
active: Potency [8] 66.8 µM and 61.1 µM | Potency [11] 37.6 µM

N#CC(Cl)Cl
active: Potency [1] 5.01 µM | Potency [8] 26.6 µM | Potency [9] 39.8 µM | Potency [11] 33.5 µM | Potency [12] 21.1 µM
6.6%: max response [5]
inactive: outcome [3] | outcome [15] | max response [6] 0.201% | activation [10] -2.38% | max response [13] 0.641% | outcome [16]

N#CSCSC#N
active: caspase-3 activation [1] -5.48% | Potency [2] 7.94 µM | Potency [9] 25.1 µM | Potency [12] 9.44 µM

FC(F)(F)c1ccc(Cl)cc1
inactive: caspase-3 activation [1] 2.36% | Potency [2] | outcome [3] | Potency [14] | outcome [15] | max response [6] -8.02% | activity change % (negative = inhibition) [7] 6.64% | activation [9] -2.63% and 1.33% | activation [10] 0.334% and 1.17% | Potency [11] | Potency [12] | max response [13] -0.484% and -1.67% | outcome [16]
-9.15%: max response [5]

c1ccc2cc3c(cc2c1)-c1cccc2cccc-3c12
inactive: caspase-3 activation [1] -1.28% | Potency [2] | Potency [11] | Potency [12] | max response [13] 5.83% and 4.65%
active: Potency [4] 7.94 µM | Potency [8] 1.88 µM and 1.93 µM | Potency [9] 6.31 µM and 8.91 µM | Potency [10] 7.08 µM and 4.47 µM

C#CCO
-7.57%: max response [5]
inactive: caspase-3 activation [1] -1.9% | Potency [2] | outcome [3] | Potency [14] | outcome [15] | Potency [4] | max response [6] 24.4% | activity change % (negative = inhibition) [7] -4.81% | activation [9] 0.794% | Potency [11] | Potency [12] | max response [13] 1.29% | outcome [16]

ClC1=C(Cl)C2(Cl)C3C(Cl)C(Cl)CC3C1(Cl)C2(Cl)Cl (configuration not stated)
inactive: outcome [3] | Potency [14] | outcome [15]
active: caspase-3 activation [1] 81.5% | Potency [8] 66.8 µM

O=[N+]([O-])C(Br)Br
active: Potency [2] 20 µM | Potency [8] 47.3 µM
-6.12%: max response [5]
inactive: outcome [3] | outcome [15] | Potency [4] | max response [6] 3.78% | activity change % (negative = inhibition) [7] 4.06% | max response [13] 1.81% | outcome [16]

[Cd+2].[Cl-].[Cl-]
inactive: caspase-3 activation [1] -2.73% | Potency [4]

C[C@@H]1O[C@@H](O[C@H]2C[C@@H](O)[C@]3(CO)[C@@H]4[C@@H](O)C[C@]5(C)[C@H]([C@@H]6COC(=O)C6)CC[C@@]5(O)[C@H]4CC[C@@]3(O)C2)[C@H](O)[C@H](O)[C@@H]1O
inactive: Potency [18] | outcome [19]
